Data on 17 targets can be found in the supplement of paper PMC6411743.

± gives the standard deviation of the averaged measurements. Targets with the largest changes are over-represented here; the source holds about 5,400 in all.

Compound in the assay: Nc1nc2c(ncn2[C@@H]2O[C@H](COP(=O)(O)OP(=O)(O)OP(=O)(O)O)[C@@H](O)[C@H]2O)c(=O)[nH]1 [guanosine triphosphate]
In words: NP40-soluble protein abundance relative to vehicle (solubility fold change) (ratio); higher = more soluble protein in presence of GTP. A digest of the protocol:
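Values are fold changes against the detergent-processed vehicle, based on vsn-normalised intensities. Jurkat crude lysate was treated at eight concentrations from 0.1 to 10 mM (10 min at room temperature, then 3 min at 37 °C), solubilised with 0.8% NP40 and benzonase, ultracentrifuged and analysed by TMT-labelled LC-MS/MS over three independent experiments.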

Chain of UniProt Q2M389 (Q2M389 whole entry, one chain of several): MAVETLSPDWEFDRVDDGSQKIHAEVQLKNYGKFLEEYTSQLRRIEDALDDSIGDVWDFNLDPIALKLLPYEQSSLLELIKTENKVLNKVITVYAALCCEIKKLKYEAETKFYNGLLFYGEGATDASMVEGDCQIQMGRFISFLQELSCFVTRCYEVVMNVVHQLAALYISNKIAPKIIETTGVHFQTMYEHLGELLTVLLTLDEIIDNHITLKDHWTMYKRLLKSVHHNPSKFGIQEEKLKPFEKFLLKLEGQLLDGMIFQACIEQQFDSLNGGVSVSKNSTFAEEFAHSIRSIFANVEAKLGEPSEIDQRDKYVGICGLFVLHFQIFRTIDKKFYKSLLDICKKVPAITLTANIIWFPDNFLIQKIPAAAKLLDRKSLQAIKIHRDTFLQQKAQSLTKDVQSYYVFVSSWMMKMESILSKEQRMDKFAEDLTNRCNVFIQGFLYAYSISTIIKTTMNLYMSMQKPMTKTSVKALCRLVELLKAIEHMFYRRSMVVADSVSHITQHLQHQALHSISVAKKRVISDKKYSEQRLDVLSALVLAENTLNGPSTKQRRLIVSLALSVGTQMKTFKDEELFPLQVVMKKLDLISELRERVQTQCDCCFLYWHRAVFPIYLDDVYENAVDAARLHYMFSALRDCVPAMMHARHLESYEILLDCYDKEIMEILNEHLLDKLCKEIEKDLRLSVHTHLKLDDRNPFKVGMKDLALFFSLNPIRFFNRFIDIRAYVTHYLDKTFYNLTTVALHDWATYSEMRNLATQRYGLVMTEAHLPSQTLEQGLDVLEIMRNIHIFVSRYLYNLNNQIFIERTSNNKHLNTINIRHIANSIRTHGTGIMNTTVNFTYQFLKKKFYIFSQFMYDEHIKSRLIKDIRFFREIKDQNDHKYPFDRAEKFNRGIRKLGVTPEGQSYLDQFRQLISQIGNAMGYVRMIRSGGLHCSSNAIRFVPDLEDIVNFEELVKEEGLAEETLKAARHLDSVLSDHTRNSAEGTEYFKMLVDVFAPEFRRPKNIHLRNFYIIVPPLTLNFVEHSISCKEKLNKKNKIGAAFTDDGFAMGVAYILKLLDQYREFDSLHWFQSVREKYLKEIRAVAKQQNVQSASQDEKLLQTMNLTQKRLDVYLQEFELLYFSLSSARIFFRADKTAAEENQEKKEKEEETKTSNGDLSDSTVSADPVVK
Chain of UniProt Q9NZ52 (Q9NZ52 whole entry, one chain of several): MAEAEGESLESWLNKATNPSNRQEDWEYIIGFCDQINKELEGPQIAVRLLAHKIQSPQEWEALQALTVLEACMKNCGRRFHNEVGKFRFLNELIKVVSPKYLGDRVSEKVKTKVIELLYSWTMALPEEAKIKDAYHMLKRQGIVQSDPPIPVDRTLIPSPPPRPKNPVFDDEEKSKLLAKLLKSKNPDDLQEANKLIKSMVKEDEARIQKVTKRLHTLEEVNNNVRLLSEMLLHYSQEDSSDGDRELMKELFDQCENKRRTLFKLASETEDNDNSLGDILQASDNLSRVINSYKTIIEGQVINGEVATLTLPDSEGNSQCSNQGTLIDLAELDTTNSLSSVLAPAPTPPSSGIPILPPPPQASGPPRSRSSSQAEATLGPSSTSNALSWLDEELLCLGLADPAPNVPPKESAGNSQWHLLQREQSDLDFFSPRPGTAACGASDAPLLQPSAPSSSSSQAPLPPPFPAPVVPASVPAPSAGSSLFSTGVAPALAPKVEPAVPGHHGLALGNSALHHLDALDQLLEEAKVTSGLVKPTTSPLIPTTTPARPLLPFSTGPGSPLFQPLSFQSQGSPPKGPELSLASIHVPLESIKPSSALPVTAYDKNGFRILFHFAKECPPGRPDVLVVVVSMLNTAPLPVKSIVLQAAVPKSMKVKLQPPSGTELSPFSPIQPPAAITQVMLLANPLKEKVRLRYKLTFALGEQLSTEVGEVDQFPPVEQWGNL
Chain of UniProt Q8NI36 (Q8NI36 whole entry, one chain of several): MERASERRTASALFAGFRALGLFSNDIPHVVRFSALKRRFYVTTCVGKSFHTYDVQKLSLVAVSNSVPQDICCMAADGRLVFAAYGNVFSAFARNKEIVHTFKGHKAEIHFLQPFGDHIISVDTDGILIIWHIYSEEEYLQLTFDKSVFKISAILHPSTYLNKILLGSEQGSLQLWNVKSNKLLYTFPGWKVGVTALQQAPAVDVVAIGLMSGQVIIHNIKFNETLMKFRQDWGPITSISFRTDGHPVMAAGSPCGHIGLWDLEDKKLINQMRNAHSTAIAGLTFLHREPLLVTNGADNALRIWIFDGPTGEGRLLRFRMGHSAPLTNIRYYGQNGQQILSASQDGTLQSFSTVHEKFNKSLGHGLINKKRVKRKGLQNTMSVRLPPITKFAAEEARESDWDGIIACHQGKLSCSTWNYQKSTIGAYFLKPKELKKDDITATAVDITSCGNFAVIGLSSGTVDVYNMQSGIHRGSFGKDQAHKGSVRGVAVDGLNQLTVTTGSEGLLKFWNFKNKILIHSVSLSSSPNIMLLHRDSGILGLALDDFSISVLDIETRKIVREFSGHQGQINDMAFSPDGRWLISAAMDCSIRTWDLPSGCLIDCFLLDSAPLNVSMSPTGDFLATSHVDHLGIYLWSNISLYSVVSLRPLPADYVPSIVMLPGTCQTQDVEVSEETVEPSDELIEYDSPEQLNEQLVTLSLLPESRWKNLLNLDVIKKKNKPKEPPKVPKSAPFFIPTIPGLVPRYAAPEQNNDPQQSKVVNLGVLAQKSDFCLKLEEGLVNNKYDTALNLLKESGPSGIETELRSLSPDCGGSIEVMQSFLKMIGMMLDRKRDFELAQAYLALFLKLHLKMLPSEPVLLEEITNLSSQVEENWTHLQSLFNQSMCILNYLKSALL
Chain of UniProt Q8N128 (Q8N128 whole entry, one chain of several): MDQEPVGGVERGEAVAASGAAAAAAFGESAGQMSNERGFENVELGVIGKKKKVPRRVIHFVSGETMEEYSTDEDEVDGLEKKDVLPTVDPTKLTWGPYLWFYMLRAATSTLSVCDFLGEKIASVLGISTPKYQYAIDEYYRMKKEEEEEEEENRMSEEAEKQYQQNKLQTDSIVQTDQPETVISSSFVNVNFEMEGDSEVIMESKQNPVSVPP
Chain of UniProt Q03154 (Q03154 whole entry, looked up, other chains not shown): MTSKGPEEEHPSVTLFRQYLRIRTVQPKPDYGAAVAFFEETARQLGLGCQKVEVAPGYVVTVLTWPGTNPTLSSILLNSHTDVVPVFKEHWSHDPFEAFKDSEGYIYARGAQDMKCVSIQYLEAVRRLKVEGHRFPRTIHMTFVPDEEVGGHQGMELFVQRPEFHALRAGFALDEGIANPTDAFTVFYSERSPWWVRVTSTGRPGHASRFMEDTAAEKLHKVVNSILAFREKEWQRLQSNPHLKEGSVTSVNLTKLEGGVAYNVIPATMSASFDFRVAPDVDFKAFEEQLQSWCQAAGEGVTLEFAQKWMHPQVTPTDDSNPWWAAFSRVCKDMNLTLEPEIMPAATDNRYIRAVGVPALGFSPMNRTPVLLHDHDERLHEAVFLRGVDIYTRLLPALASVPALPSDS
Chain of UniProt Q9Y262 (Q9Y262 whole entry, one chain of several): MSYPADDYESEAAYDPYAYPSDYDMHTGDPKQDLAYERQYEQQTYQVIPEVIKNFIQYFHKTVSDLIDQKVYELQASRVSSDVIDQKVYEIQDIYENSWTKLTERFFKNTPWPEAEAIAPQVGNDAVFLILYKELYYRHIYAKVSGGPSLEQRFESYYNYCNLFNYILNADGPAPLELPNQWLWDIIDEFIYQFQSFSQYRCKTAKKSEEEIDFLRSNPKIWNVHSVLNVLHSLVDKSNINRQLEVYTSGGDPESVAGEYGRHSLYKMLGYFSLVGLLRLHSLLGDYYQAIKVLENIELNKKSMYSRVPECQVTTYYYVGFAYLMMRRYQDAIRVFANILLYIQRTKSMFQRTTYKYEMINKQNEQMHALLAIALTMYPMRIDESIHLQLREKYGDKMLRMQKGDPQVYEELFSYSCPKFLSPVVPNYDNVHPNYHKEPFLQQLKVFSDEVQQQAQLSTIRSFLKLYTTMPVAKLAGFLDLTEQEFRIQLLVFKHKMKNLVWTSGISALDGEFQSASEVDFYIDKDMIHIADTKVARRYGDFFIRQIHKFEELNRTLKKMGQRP
Chain of UniProt Q96GG9 (Q96GG9 whole entry, looked up, one chain of several): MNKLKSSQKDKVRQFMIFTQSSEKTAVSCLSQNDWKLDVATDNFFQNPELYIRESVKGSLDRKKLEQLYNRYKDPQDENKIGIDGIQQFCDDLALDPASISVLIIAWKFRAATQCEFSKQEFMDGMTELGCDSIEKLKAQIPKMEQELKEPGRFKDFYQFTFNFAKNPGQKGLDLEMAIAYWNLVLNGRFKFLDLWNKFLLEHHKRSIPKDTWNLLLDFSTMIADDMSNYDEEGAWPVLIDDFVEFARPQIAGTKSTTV
Chain of UniProt Q3LXA3 (Q3LXA3 whole entry, one chain of several): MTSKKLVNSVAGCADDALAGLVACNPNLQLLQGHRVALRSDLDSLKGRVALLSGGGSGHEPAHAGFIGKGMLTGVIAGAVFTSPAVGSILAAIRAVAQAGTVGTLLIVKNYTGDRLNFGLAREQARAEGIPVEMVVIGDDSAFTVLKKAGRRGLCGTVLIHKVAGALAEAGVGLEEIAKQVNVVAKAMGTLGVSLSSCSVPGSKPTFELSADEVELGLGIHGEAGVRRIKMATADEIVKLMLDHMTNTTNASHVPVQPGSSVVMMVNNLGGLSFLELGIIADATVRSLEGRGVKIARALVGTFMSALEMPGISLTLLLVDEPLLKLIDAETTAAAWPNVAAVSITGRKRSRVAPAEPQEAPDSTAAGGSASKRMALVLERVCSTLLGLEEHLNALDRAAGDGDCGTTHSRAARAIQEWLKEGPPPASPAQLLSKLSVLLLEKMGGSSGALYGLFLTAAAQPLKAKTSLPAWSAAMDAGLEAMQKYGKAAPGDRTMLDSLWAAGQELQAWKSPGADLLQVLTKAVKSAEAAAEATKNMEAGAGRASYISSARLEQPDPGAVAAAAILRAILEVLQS
Chain of UniProt P01850 (P01850 whole entry): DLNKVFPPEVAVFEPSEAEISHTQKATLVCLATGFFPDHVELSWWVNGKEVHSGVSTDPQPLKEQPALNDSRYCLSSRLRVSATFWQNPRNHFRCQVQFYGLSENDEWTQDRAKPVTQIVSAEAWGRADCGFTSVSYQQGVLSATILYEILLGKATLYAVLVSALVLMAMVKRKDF

For “B8ZZU6|E9PBF9|P15336-5|P15336 (UniProt P15336)”, the NP40-soluble protein abundance is, setting by setting: (concentration: 0.1mM) 0.868 ± 0.086; (concentration: 0.5mM) 0.907 ± 0.044; (concentration: 1mM) 0.969 ± 0.14; (concentration: 2mM) 0.943 ± 0.078; (concentration: 4mM) 0.899 ± 0.011; (concentration: 6mM) 0.899 ± 0.045. The NP40-soluble protein abundance (concentration: 8mM) stood at 0.906 ± 0.1 and the NP40-soluble protein abundance (concentration: 10mM) stood at 0.955 ± 0.078.

As to B1AMU7|Q9Y3B2 (UniProt Q9Y3B2), the NP40-soluble protein abundance (concentration: 0.1mM) was determined as 1.02 ± 0.037; the NP40-soluble protein abundance (concentration: 0.5mM) came to 1.07 ± 0.04; the NP40-soluble protein abundance (concentration: 1mM) was 1.01 ± 0.056; the NP40-soluble protein abundance (concentration: 2mM) turned out to be 1.1 ± 0.11; the NP40-soluble protein abundance (concentration: 4mM) was 1.18 ± 0.11; the NP40-soluble protein abundance (concentration: 6mM) amounted to 1.22 ± 0.12. Moreover, the NP40-soluble protein abundance by setting is: (concentration: 8mM) 1.17 ± 0.062; (concentration: 10mM) 1.18 ± 0.068.

In the case of “A0A087WYN2|J3KSS7|Q9NZ52|Q9NZ52-4 (UniProt Q9NZ52)”, the NP40-soluble protein abundance reads like this: (concentration: 0.1mM) 0.909 ± 0.037; (concentration: 0.5mM) 0.905 ± 0.087; (concentration: 1mM) 0.957 ± 0.09; (concentration: 2mM) 0.915 ± 0.13; (concentration: 4mM) 0.92 ± 0.14; (concentration: 6mM) 0.94 ± 0.16. Moreover, the NP40-soluble protein abundance was determined as 0.921 ± 0.08 (concentration: 8mM) and 0.896 ± 0.057 (concentration: 10mM).

As for “A0A0C4DFU2|P04179|P04179-4 (UniProt P04179)”, the NP40-soluble protein abundance is, setting by setting: (concentration: 0.1mM) 0.85 ± 0.056; (concentration: 0.5mM) 0.843 ± 0.071; (concentration: 1mM) 0.851 ± 0.071; (concentration: 2mM) 0.839 ± 0.043; (concentration: 4mM) 0.814 ± 0.045; (concentration: 6mM) 0.823 ± 0.052. Moreover, the NP40-soluble protein abundance is, setting by setting: (concentration: 8mM) 0.734 ± 0.073; (concentration: 10mM) 0.776 ± 0.07.

As for G5E9Z2|Q96KA5|Q96KA5-2 (UniProt Q96KA5), the NP40-soluble protein abundance (concentration: 0.1mM) is 1.09 ± 0.049; the NP40-soluble protein abundance (concentration: 0.5mM) worked out at 1.07 ± 0.017; the NP40-soluble protein abundance (concentration: 1mM) stood at 1.02 ± 0.042; the NP40-soluble protein abundance (concentration: 2mM) came out at 0.983 ± 0.034; the NP40-soluble protein abundance (concentration: 4mM) came out at 0.989 ± 0.016; the NP40-soluble protein abundance (concentration: 6mM) was 0.971 ± 0.039. In addition, the NP40-soluble protein abundance (concentration: 8mM) came out at 0.974 ± 0.035 and the NP40-soluble protein abundance (concentration: 10mM) was 0.96 ± 0.04.

In the case of G3V583|Q8N128|Q8N128-2 (UniProt Q8N128), the NP40-soluble protein abundance is, setting by setting: (concentration: 0.1mM) 0.912 ± 0.089; (concentration: 0.5mM) 0.928 ± 0.084; (concentration: 1mM) 0.869 ± 0.13; (concentration: 2mM) 0.94 ± 0.16; (concentration: 4mM) 0.887 ± 0.16; (concentration: 6mM) 0.861 ± 0.14. The NP40-soluble protein abundance by setting is: (concentration: 8mM) 0.87 ± 0.1; (concentration: 10mM) 0.902 ± 0.14.

In the case of A0A087WZV8|A0A0G2JN66 (UniProt P01850), the NP40-soluble protein abundance (concentration: 0.1mM) turned out to be 1.02 ± 0.032; the NP40-soluble protein abundance (concentration: 0.5mM) is 1.04 ± 0.034; the NP40-soluble protein abundance (concentration: 1mM) was 1.002 ± 0.0081; the NP40-soluble protein abundance (concentration: 2mM) came out at 1.01 ± 0.042; the NP40-soluble protein abundance (concentration: 4mM) amounted to 1.01 ± 0.036; the NP40-soluble protein abundance (concentration: 6mM) amounted to 0.98 ± 0.023. The NP40-soluble protein abundance by setting is: (concentration: 8mM) 0.977 ± 0.04; (concentration: 10mM) 0.976 ± 0.046.

For the target C9J8R4|C9JVE2|Q96GG9 (UniProt Q96GG9), the NP40-soluble protein abundance is, setting by setting: (concentration: 0.1mM) 0.935 ± 0.042; (concentration: 0.5mM) 0.919 ± 0.034; (concentration: 1mM) 0.903 ± 0.049; (concentration: 2mM) 0.889 ± 0.072; (concentration: 4mM) 0.867 ± 0.048; (concentration: 6mM) 0.87 ± 0.044. For the same target, the NP40-soluble protein abundance (concentration: 8mM) came out at 0.842 ± 0.077 and the NP40-soluble protein abundance (concentration: 10mM) was determined as 0.84 ± 0.084.

For the target “A0A087WU64|A6NMQ1|P09884 (UniProt P09884)”, the NP40-soluble protein abundance runs as follows: (concentration: 0.1mM) 1.06 ± 0.025; (concentration: 0.5mM) 1.07 ± 0.035; (concentration: 1mM) 1.01 ± 0.047; (concentration: 2mM) 1.02 ± 0.057; (concentration: 4mM) 1.01 ± 0.033; (concentration: 6mM) 0.994 ± 0.028. In addition, the NP40-soluble protein abundance is, setting by setting: (concentration: 8mM) 1.01 ± 0.051; (concentration: 10mM) 0.973 ± 0.029.

As to A0A0A0MTB8|Q8NI36 (UniProt Q8NI36), the NP40-soluble protein abundance (concentration: 0.1mM) came out at 1.1 ± 0.013; the NP40-soluble protein abundance (concentration: 0.5mM) worked out at 1.18 ± 0.047; the NP40-soluble protein abundance (concentration: 1mM) was determined as 1.2 ± 0.064; the NP40-soluble protein abundance (concentration: 2mM) was 1.55 ± 0.056; the NP40-soluble protein abundance (concentration: 4mM) is 2 ± 0.13; the NP40-soluble protein abundance (concentration: 6mM) came to 2.39 ± 0.2. The NP40-soluble protein abundance is, setting by setting: (concentration: 8mM) 2.33 ± 0.13; (concentration: 10mM) 2.39 ± 0.3.

Consider F5H269|Q9Y485 (UniProt Q9Y485), for which the NP40-soluble protein abundance runs as follows: (concentration: 0.1mM) 0.991 ± 0.013; (concentration: 0.5mM) 1.11 ± 0.081; (concentration: 1mM) 1.05 ± 0.096; (concentration: 2mM) 1.01 ± 0.087; (concentration: 4mM) 1.04 ± 0.09; (concentration: 6mM) 1.06 ± 0.088. The NP40-soluble protein abundance was 1.12 ± 0.15 (concentration: 8mM) and 1.11 ± 0.11 (concentration: 10mM).

As to B0QY89|Q9Y262|Q9Y262-2 (UniProt Q9Y262), the NP40-soluble protein abundance is, setting by setting: (concentration: 0.1mM) 1.08 ± 0.062; (concentration: 0.5mM) 1.09 ± 0.09; (concentration: 1mM) 1.06 ± 0.1; (concentration: 2mM) 1.17 ± 0.19; (concentration: 4mM) 1.33 ± 0.28; (concentration: 6mM) 1.47 ± 0.34. Also, the NP40-soluble protein abundance (concentration: 8mM) worked out at 1.57 ± 0.29 and the NP40-soluble protein abundance (concentration: 10mM) worked out at 1.75 ± 0.35.

Regarding “UniProt A5PLN9|A5PLN9-2|A5PLN9-4|A5PLN9-5”, the NP40-soluble protein abundance is 1.02 ± 0.078 (concentration: 0.1mM); 1.04 ± 0.052 (concentration: 0.5mM); 0.99 ± 0.041 (concentration: 1mM); 0.954 ± 0.05 (concentration: 2mM); 0.969 ± 0.073 (concentration: 4mM); 0.951 ± 0.041 (concentration: 6mM). Besides, the NP40-soluble protein abundance runs as follows: (concentration: 8mM) 0.965 ± 0.014; (concentration: 10mM) 0.904 ± 0.014.

In the case of “E9PGC0|P20936|P20936-2|P20936-4 (UniProt P20936)”, the NP40-soluble protein abundance reads like this: (concentration: 0.1mM) 1.05 ± 0.069; (concentration: 0.5mM) 1.04 ± 0.091; (concentration: 1mM) 1.02 ± 0.11; (concentration: 2mM) 0.997 ± 0.072; (concentration: 4mM) 0.909 ± 0.027; (concentration: 6mM) 0.931 ± 0.032. Moreover, the NP40-soluble protein abundance is, setting by setting: (concentration: 8mM) 0.961 ± 0.048; (concentration: 10mM) 0.899 ± 0.031.

For the target A0A087X256|Q2M389 (UniProt Q2M389), the NP40-soluble protein abundance by setting is: (concentration: 0.1mM) 1.04 ± 0.058; (concentration: 0.5mM) 1.01 ± 0.097; (concentration: 1mM) 0.973 ± 0.048; (concentration: 2mM) 0.975 ± 0.028; (concentration: 4mM) 0.957 ± 0.028; (concentration: 6mM) 0.973 ± 0.044. Also, the NP40-soluble protein abundance reads like this: (concentration: 8mM) 1.02 ± 0.068; (concentration: 10mM) 0.889 ± 0.024.

Take “C9JMV9|Q03154|Q03154-4 (UniProt Q03154+C9JMV9)”: the NP40-soluble protein abundance by setting is: (concentration: 0.1mM) 1.03 ± 0.012; (concentration: 0.5mM) 1.03 ± 0.011; (concentration: 1mM) 0.97 ± 0.078; (concentration: 2mM) 0.924 ± 0.036; (concentration: 4mM) 0.954 ± 0.019; (concentration: 6mM) 0.933 ± 0.031. The NP40-soluble protein abundance stood at 0.94 ± 0.05 (concentration: 8mM) and 0.956 ± 0.12 (concentration: 10mM).

As to A0A087WUL0|Q3LXA3 (UniProt Q3LXA3), the NP40-soluble protein abundance by setting is: (concentration: 0.1mM) 0.988 ± 0.11; (concentration: 0.5mM) 0.963 ± 0.11; (concentration: 1mM) 0.978 ± 0.14; (concentration: 2mM) 0.928 ± 0.12; (concentration: 4mM) 0.948 ± 0.11; (concentration: 6mM) 0.96 ± 0.16. For the same target, the NP40-soluble protein abundance (concentration: 8mM) was found to be 0.96 ± 0.1 and the NP40-soluble protein abundance (concentration: 10mM) turned out to be 0.951 ± 0.097.
